nsP2pro inh = Primary qHTS for inhibitors of NSP2Pro chikungunya virus (CHIKV); Polyprotein P1234 (Chikungunya virus (strain S27-African prototype)), Q8JUX6; FRET peptide cleavage, nsP2pro, fluorescence 1 h; Potency, µM (top dose mostly 24.9 µM), without a hit: at the highest dose activity change, negative = inhibition, hits mostly inhibitors; 31,000 compounds, 1.1% hits; further: nearly all actives have a fitted effect of over 60% in size
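Recombinant nsP2pro (150 nM) was preincubated with compound 15 min at room temperature in 10 mM Tris-HCl pH 8.0, 0.01% Tween 20. Peptide 2 FRET substrate (2.5 uM) was then added and fluorescence read after 1 h. Seven-point series, up to 25 uM.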
nsP2 cell sec = Secondary cell base assay for inhibitors of NSP2Pro Chikungunya virus (CHIKV) | shares compounds with nsP2pro inh | cell-based CHIKV nsP2 protease reporter assay | Potency, µM (titrated, usually from 51.1 µM), for inactives: at the highest dose activity change, negative = inhibition, actives largely listed as inhibitors | 450 compounds, 10% hits | AID 1964100, 2024; further: nearly all actives have a fitted effect of over 70% in size
CHIKV NSP2 FL = Selectivity profile for inhibitors of NSP2Pro chikungunya virus (CHIKV): Full length NSP2 enzyme counterscreen (CHIKV-NSP2); shares compounds with nsP2pro inh; Full-length CHIKV NSP2 protease enzymatic counterscreen; Potency, µM (top dose mostly 50.7 µM), for the others: top-dose activity change, negative = inhibition, hits mostly inhibitors; 410 compounds, 39% hits; further: nearly all actives have a fitted effect of over 65% in size
Furin counter = Selectivity profile for inhibitors of NSP2Pro chikungunya virus (CHIKV): Human furin counterscreen | AID 1964102, 2024 | 410 compounds, 6% hits | shares compounds with nsP2pro inh | Potency, µM (series often up to 50.6 µM), for inactives: at the top dose activity change, negative = inhibition, most hits filed as inhibitors | Recombinant human furin enzymatic counterscreen, fluorogenic substrate
Target sequence (P09958 whole entry, looked up): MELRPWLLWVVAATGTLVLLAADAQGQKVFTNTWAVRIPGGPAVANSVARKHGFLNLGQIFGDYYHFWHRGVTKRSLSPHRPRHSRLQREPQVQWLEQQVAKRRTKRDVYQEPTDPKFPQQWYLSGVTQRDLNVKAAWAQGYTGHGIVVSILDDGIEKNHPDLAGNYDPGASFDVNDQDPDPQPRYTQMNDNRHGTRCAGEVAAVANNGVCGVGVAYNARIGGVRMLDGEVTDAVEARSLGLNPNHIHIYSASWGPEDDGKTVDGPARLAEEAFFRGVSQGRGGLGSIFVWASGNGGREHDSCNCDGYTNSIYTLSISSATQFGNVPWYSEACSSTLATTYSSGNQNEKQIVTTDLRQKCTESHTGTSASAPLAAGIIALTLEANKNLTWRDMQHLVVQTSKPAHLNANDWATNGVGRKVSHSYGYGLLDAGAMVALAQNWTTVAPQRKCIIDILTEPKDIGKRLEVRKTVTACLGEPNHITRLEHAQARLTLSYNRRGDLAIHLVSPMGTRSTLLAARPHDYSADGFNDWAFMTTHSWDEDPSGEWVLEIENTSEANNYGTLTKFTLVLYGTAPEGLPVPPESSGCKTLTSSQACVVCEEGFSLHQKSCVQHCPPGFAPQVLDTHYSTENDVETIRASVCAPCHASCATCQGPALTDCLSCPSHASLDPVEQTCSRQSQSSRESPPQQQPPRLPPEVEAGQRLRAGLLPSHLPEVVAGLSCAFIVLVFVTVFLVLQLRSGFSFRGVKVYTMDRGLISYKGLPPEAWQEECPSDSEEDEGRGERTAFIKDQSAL
nsP2 NS23 pep = Selectivity profile for inhibitors of NSP2Pro chikungunya virus (CHIKV): Endogenous NS2/3 peptide Counterscreen; 410 compounds, 34% hits; Potency, µM (doses to about 51 µM), inactives show top-dose activity change, negative = inhibition, actives largely listed as inhibitors; shares compounds with nsP2pro inh; AID 1964103, 2024; Purified CHIKV nsP2 protease, endogenous NS2/3 peptide cleavage; further: nearly all actives have a fitted effect of over 55% in size
Papain cs = Selectivity profile for inhibitors of NSP2Pro chikungunya virus (CHIKV): Papain Counterscreen; shares compounds with nsP2pro inh; purified papain protease activity, enzymatic inhibition; Potency, µM (highest dose often 51 µM), inactives show at the highest dose activity change, negative = inhibition, actives largely listed as inhibitors; 410 compounds, 5% hits
nsP2pro conf qHTS = Confirmatory qHTS for inhibitors of NSP2Pro chikungunya virus (CHIKV); shares compounds with nsP2pro inh; CHIKV nsP2 protease enzymatic activity, qHTS; Potency, µM (top dose mostly 25.5 µM), without a hit: top-dose activity change, negative = inhibition, usual class: inhibitors; 410 compounds, 43% hits; further: nearly all actives have a fitted effect of over 75% in size
HCV NS3 counter = Selectivity profile for inhibitors of NSP2Pro chikungunya virus (CHIKV): NS34A-HCV Counterscreen; Potency, µM (titrated, usually from 50.9 µM), usual class: inhibitors; shares compounds with nsP2pro inh; AID 1964106, 2024; HCV NS3/4A protease biochemical counterscreen; 410 compounds, 20% hits; further: nearly all actives have a fitted effect of over 55% in size
Starred values were filed as active, the others as inactive; i = inactive; ? = inconclusive; / = not tested or not shown; [ ] = another dose, or the depositor's remark. This is one part of a sample in which hits are shown more often than they occur. The call rests on the fitted dose curve. On the % scale 0 is the no-effect control and ±100 the full control effect; potency means the concentration at half of the fitted maximal effect.

SMILES | nsP2pro inh | nsP2 cell sec | CHIKV NSP2 FL | Furin counter | nsP2 NS23 pep | Papain cs | nsP2pro conf qHTS | HCV NS3 counter
Fc1ccc(CN2CCn3c(nnc3-c3ccncc3)C2)cc1 | -5% | / | / | / | / | / | / | /
Cc1ccc(S(=O)(=O)c2ccc([N+](=O)[O-])o2)cc1 | 0.56µM* | ? | 1.5µM* | -11% | 4.6µM* | ? | 0.56µM* | i
COC(=O)[C@H]1CN(C(=O)NC(C)C)CCN1C(=O)c1cccnc1 | -1%[39.2 µM] | / | / | / | / | / | / | /
C[C@](C#N)(COc1cc(C#N)ccc1C(F)(F)F)NC(=O)c1ccc(SC(F)(F)F)cc1 | 3% | / | / | / | / | / | / | /
CN1CCc2cccc3c2[C@H]1Cc1ccc(O)c(O)c1-3 | 3.1µM* | ? | 26µM* | 23µM* | 16µM* | 14% | 5µM* | i
CC(C)CC(=O)N1[C@@H](c2ccco2)[C@@H](C(=O)O)C[C@]12CCCCNC2=O | ? | 4% | / | / | / | / | / | /
CC1(C)SCCN(S(=O)(=O)c2ccc(Oc3ccncc3)cc2)[C@H]1C(=O)NO | 0% | / | / | / | / | / | / | /
COc1ccc(CNC(=O)c2ccc3nnc(C4CCOCC4)n3c2)cc1 | -1% | / | / | / | / | / | / | /
CO[C@H]1[C@H](O)[C@H](O[C@H]2CC[C@]3(C=O)C4CC[C@]5(C)[C@H](C6=CC(=O)OC6)CC[C@]5(O)C4CC[C@@H]3C2)O[C@@H](C)[C@@H]1O (stereo not given in full) | 9%[10 µM] | / | / | / | / | / | / | /
CN1CCN(c2ccc(Nc3cc(-c4cccc(-n5ccc6cc(C7CC7)cc(F)c6c5=O)c4CO)cn(C)c3=O)nc2)CC1 | ? | 141% | 47% | -18% | i | ? | 125% | i
COc1ccnc(NC(=S)N2CCN(c3ccc(Cl)c(Cl)c3)CC2)c1 | i | / | / | / | / | / | / | /
CCCCN1C(=O)c2ccccc2C1=O | -7% | / | / | / | / | / | / | /
[2H]C([2H])([2H])C(CCC[C@@H](C)[C@H]1CC[C@H]2/C(=C/C=C3\C[C@@H](O)C[C@H](O)C3=C)CCC[C@]12C)C([2H])([2H])[2H] | -10% | / | / | / | / | / | / | /
N#Cc1cccc(C#N)c1-c1nc2c3ccccc3c3cc(Cl)ccc3c2[nH]1 | -8% | / | / | / | / | / | / | /
c1ccc(-c2nc(NCc3ccc(-c4cccnc4)cc3)c3ccccc3n2)cc1 | 1% | / | / | / | / | / | / | /
C=C1C(=O)O[C@H]2C3=C(C)CCC[C@]3(C)C(=O)C[C@@H]12 | ? | ? | ? | 2% | ? | ? | ? | i
CCOc1cc(CNc2ccc(O)cc2)ccc1OCc1ccc(Cl)cc1 | 10µM* | 13µM* | 18µM* | -22% | ? | -24% | -2% | ?
OC1CC(c2cccc(F)c2)N(Cc2ccc(-c3ccn[nH]3)o2)C1 (stereo not given) | ? | -2% | -40% | -6% | ? | -7% | ? | i
O=C1O[C@@H]2CN(c3ncccn3)C[C@@H]2N1CCc1ccc(F)cc1 | i | / | / | / | / | / | / | /
COc1ccc(CC(C)(C)NC[C@H](O)c2cc(O)cc3c2OCC(=O)N3)cc1 | -5% | / | / | / | / | / | / | /
